Among the data in the supplement of paper PMC6555819 are PBM binding z-score values, retold here.

One test has as its system PPARg:RXRa 90nM:30nM, anti-RXR (NR concentration 90 nM, RXRa partner concentration 30 nM). Put plainly: PBM binding z-score (relative to random genomic background probes); higher = stronger binding; sequences stand for … in GC…GCGATTGACAGCGTAGAATGAAGG
In short, it runs like this:
(§1)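 The probes on custom Agilent 4×180K protein-binding microarrays were double-stranded, with 34-nt variable regions bearing direct-repeat seeds, single-nucleotide variants, half-site ablations and random human genomic background sequences. Incubation lasted 1 h with ligand-free nuclear receptor dimers in PBS pH 7.4, 2% milk, 0.02% Triton X-100, 1 mM DTT, 0.2 mg/mL BSA and 0.4 mg/ml salmon testes DNA. Antibodies against each partner (one per run) detected bound dimers, and fluorescence scans were regression-normalized. Binding z-scores take the random background probes as reference.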
Take TGAATGAGGTTACAAGATCAGGGAACGTTGCAAA: the PBM binding z-score was 1.65.

With CCTCGGAGGACAGAAGGACAGAGCTGTCCGCTTT, the PBM binding z-score was -0.86.

ATCCAAAGGTCGTGAGGTGAGTATACAGAAAGGC yielded a PBM binding z-score of 4.08.

The sequence CCTTACGGGTGACGAGGTTATAGCACGACGAGCG came in with a PBM binding z-score of 1.22.

For the sequence CCGACTGGGGCAAGGTTACGATAACGCACAGCCA, the PBM binding z-score was 2.5.

For the sequence TATACAGGGTGAAAGGCCAGAGTACGAATGTCGA, the PBM binding z-score was found to be 5.46.

CAAACTAGATCAAAGGTCAAAGTCGAGCCAACCA displayed a PBM binding z-score of 11.9.

The sequence TCTTGTAGATCAACCAGGTTAAGAAAGCCTGAGT registered a PBM binding z-score of 2.07.

For the sequence TTAATGAGGTTAAAGATCAGGGAACGTGGCGTCG, the PBM binding z-score came to 7.88.

On to ACTCGGCGGACAAAGGTCAGAGCTACGCCAGTGA, for which the PBM binding z-score was 5.74.

TCTATGAGTTGATTAGGGCAACCGAAACAGCGGA came in with a PBM binding z-score of 1.65.

ATCTCTAGGTAACGAAGTTCAGTGAATGCCGAAC displayed a PBM binding z-score of 0.766.

CTCGAAAGGTCGGTTGAGTTGAGTATACGGATAA displayed a PBM binding z-score of 0.857.

As to ACTATTAGTTGATTTAGGGCAACCGATACGACGC, the PBM binding z-score amounted to 0.717.

In the case of AGAATGAGGTTATTGAGATCAGGGAATTGCGGTC, the PBM binding z-score is 1.31.

Take ATCTCTAGGTAAGACTCAGTTCAGTGAAGAACGC: the PBM binding z-score was determined as 0.159.

For CCTATTAGTTGACCATACGGGCAACCGAAGCTCG, the PBM binding z-score was -0.186.

TTACCAAGGTGAAAGGTCCTTGATGCACGCCTTG showed a PBM binding z-score of 6.09.

CCTAGTTGGTCCAGGTCACACACGCTATAGGTAC registered a PBM binding z-score of 1.01.

Sequence CCTCGGAGGACAGGAGGTCAGAGCTGTCCGCTTT returned a PBM binding z-score of -0.13.

Turning to GTACCAAGGTGAATAGATCGTTGATGAGTAGGCG, the PBM binding z-score stood at 0.417.

For the sequence CCTACTGGGCCACGAAAGGTCGTTGATTCAGTGA, the PBM binding z-score worked out at 1.96.

In turn, CAAACTGGGTCACCGGAAGGTCAAAGTCCGCATG displayed a PBM binding z-score of 7.29.

In turn, TCTCGGAGGACACGCAGGTCAGAGCTTTCCAGAG gave a PBM binding z-score of 1.12.

In turn, CCGAGTAGGTTATCGGGCATTCAGGCAACGGTGA registered a PBM binding z-score of 1.54.

TCTTGTAGGTCAACAGGAGGTTAAGAAAGATCGA returned a PBM binding z-score of 6.38.

TGAATTAGGTTAAAGATCAGGGAACGTGGCGTCG returned a PBM binding z-score of 8.06.

ATTCAAAGTTCATCTAGGTAACGTAAGATATGCT yielded a PBM binding z-score of 3.39.

In turn, TAGCCTAGGTGATGCGGGCCAGTATAGTGTCGGC came in with a PBM binding z-score of -0.934.

Sequence TAGCCTAGGTCCTGGGCCAGTATACCACGCGAAC came in with a PBM binding z-score of -0.662.

Sequence CCTATTAGTTGACCATAAGGGCAAGCGAAGCTCG showed a PBM binding z-score of 0.237.

For GGAACGCGGGCAAGTTGATAGCAGAGTTTGATGG, the PBM binding z-score is -0.957.

TCATATAGGTAATACAGGTGAATGTCGGCATCTA had a PBM binding z-score of 3.28.

Regarding ATCGAAAGGTCGACGAGGTGAGTTTACACCGTTT, the PBM binding z-score is 2.05.

In turn, ATATGTAGGTTATCGGGTCATTCAGTTTGCGCAT displayed a PBM binding z-score of 5.64.

Take ACAGACAGGTGAGTGAAGGTAACGCAGCTGGACG: the PBM binding z-score came to 0.232.

Turning to CGTCCAAGGTCAGCAGATCAGTGAAAGCGACGTG, the PBM binding z-score was 1.51.

The sequence AGAATGAGGTTACCAAAGATCCGGGAAACGCTTG returned a PBM binding z-score of 2.13.

AGAACGAGGGCAATGAGTTGCTAGCACGGGTGGC: the PBM binding z-score was determined as 0.214.

The sequence CAAACTAGGTCAAAGGTAAAAGTCGAGCCAACCA showed a PBM binding z-score of 12.1.

For the next test, the system named is PPARg:RXRa DBDmut IVT, anti-RXR (DBD mutation: RXRa K156A/R161A, NR concentration 270 nM, RXRa partner concentration 90 nM). The description is as above. The gist of the method: as §1
The sequence TGAATGAGGTTACAAGATCAGGGAACGTTGCAAA showed a PBM binding z-score of 1.92.

CCTCGGAGGACAGAAGGACAGAGCTGTCCGCTTT returned a PBM binding z-score of -0.418.

Take ATCCAAAGGTCGTGAGGTGAGTATACAGAAAGGC: the PBM binding z-score was 0.752.

Sequence CCTTACGGGTGACGAGGTTATAGCACGACGAGCG came in with a PBM binding z-score of 1.91.

In turn, CCGACTGGGGCAAGGTTACGATAACGCACAGCCA returned a PBM binding z-score of 3.36.

As for TATACAGGGTGAAAGGCCAGAGTACGAATGTCGA, the PBM binding z-score came out at 1.07.

In turn, CAAACTAGATCAAAGGTCAAAGTCGAGCCAACCA yielded a PBM binding z-score of 4.3.

As for TCTTGTAGATCAACCAGGTTAAGAAAGCCTGAGT, the PBM binding z-score amounted to 2.07.

TTAATGAGGTTAAAGATCAGGGAACGTGGCGTCG returned a PBM binding z-score of 4.2.

ACTCGGCGGACAAAGGTCAGAGCTACGCCAGTGA gave a PBM binding z-score of 0.148.

In the case of TCTATGAGTTGATTAGGGCAACCGAAACAGCGGA, the PBM binding z-score is 1.35.

Sequence ATCTCTAGGTAACGAAGTTCAGTGAATGCCGAAC yielded a PBM binding z-score of 3.22.

As to CTCGAAAGGTCGGTTGAGTTGAGTATACGGATAA, the PBM binding z-score was 0.55.

ACTATTAGTTGATTTAGGGCAACCGATACGACGC registered a PBM binding z-score of 1.57.

AGAATGAGGTTATTGAGATCAGGGAATTGCGGTC: the PBM binding z-score was found to be 3.5.

Take ATCTCTAGGTAAGACTCAGTTCAGTGAAGAACGC: the PBM binding z-score amounted to 1.86.

CCTATTAGTTGACCATACGGGCAACCGAAGCTCG showed a PBM binding z-score of 0.407.

TTACCAAGGTGAAAGGTCCTTGATGCACGCCTTG gave a PBM binding z-score of 2.49.

The sequence CCTAGTTGGTCCAGGTCACACACGCTATAGGTAC came in with a PBM binding z-score of 1.21.

CCTCGGAGGACAGGAGGTCAGAGCTGTCCGCTTT had a PBM binding z-score of 0.39.

Take GTACCAAGGTGAATAGATCGTTGATGAGTAGGCG: the PBM binding z-score was determined as 1.62.

Sequence CCTACTGGGCCACGAAAGGTCGTTGATTCAGTGA displayed a PBM binding z-score of 5.8.

Consider CAAACTGGGTCACCGGAAGGTCAAAGTCCGCATG, for which the PBM binding z-score was determined as 8.13.

Regarding TCTCGGAGGACACGCAGGTCAGAGCTTTCCAGAG, the PBM binding z-score was 1.

In turn, CCGAGTAGGTTATCGGGCATTCAGGCAACGGTGA gave a PBM binding z-score of 2.93.

For TCTTGTAGGTCAACAGGAGGTTAAGAAAGATCGA, the PBM binding z-score is 6.99.

TGAATTAGGTTAAAGATCAGGGAACGTGGCGTCG: the PBM binding z-score is 6.08.

Sequence ATTCAAAGTTCATCTAGGTAACGTAAGATATGCT displayed a PBM binding z-score of 0.894.

Consider TAGCCTAGGTGATGCGGGCCAGTATAGTGTCGGC, for which the PBM binding z-score was -0.174.

TAGCCTAGGTCCTGGGCCAGTATACCACGCGAAC showed a PBM binding z-score of -1.56.

Sequence CCTATTAGTTGACCATAAGGGCAAGCGAAGCTCG yielded a PBM binding z-score of 0.132.

With GGAACGCGGGCAAGTTGATAGCAGAGTTTGATGG, the PBM binding z-score was -0.223.

The sequence TCATATAGGTAATACAGGTGAATGTCGGCATCTA yielded a PBM binding z-score of 4.3.

ATCGAAAGGTCGACGAGGTGAGTTTACACCGTTT: the PBM binding z-score was found to be 0.636.

ATATGTAGGTTATCGGGTCATTCAGTTTGCGCAT: the PBM binding z-score was 7.56.

Consider ACAGACAGGTGAGTGAAGGTAACGCAGCTGGACG, for which the PBM binding z-score stood at 0.361.

The sequence CGTCCAAGGTCAGCAGATCAGTGAAAGCGACGTG had a PBM binding z-score of 2.68.

In turn, AGAATGAGGTTACCAAAGATCCGGGAAACGCTTG came in with a PBM binding z-score of 3.81.

AGAACGAGGGCAATGAGTTGCTAGCACGGGTGGC showed a PBM binding z-score of 3.04.

CAAACTAGGTCAAAGGTAAAAGTCGAGCCAACCA had a PBM binding z-score of 8.99.
